Measurements taken from PubChem BioAssay (NCATS).
This is one part of the list. Inconclusive results are not listed. Values without a mark were called inactive. Activity calls are given as the source filed them. Calls follow the shape of the dose curve; as a rule, active = well fitted cell-killing curve with a large enough effect; inconclusive = small, poorly fitted or top-dose-only effect, or effect the other way; inactive = flat fitted curve, though single readings scatter.

Test: Cell viability qHTS assay in S16 Pmp22-F2sN cells - Confirmatory screen (AID 1508641)
Settings: S16 Schwann cells viability, CellTiter-Glo ATP luminescence, 24 h; series mostly up to 57.5 µM; activity change, negative = viability loss: at the top concentration
Text: Assay Provider: Jim Inglese Ph.D. National Center for Advancing Translational Science, National Institutes of Health, Rockville, MD CMT is a heterogeneous group of neurological disorders that affect approximately 1 in 2,500 people. In particular, the most common form of CMT, CMT1A is genetically linked to the duplication of the PMP22 gene which leads to Schwann cell overexpression, thus manifesting itself as a typical case of dose-sensitive diseases. To identify small molecule compounds that can mediate the expression of PMP22 we developed a phenotypic assay screening strategy by utilizing genome editing techniques to construct Schwann cell lines containing novel reporter technology to monitor the transcriptional or translational regulation of PMP22. For high sensitivity we use a bioluminescent reporter system embedded in the 3' UTR of the PMP22 gene (S16(c9) Pmp22-F2sN) to identify compounds that inhibit gene expression. […] We can further discriminate the effect of all transcriptionally active molecules on PMP22 translation or stability with an assay that incorporates a short NLuc peptide (HiBiT) at the C-terminus of expressed PMP22 (S16(f8) PMP22-HiBiT) allowing alpha complementation and luminescence detection of membrane-associated PMP22 protein. These assays were screened against the NCATS Sytravon Library Collection. Miniaturization of these assays to 1536-well plate format for quantitative high throughput screening (qHTS) yielded rich data sets immediately from the qHTS assay (S16(c9) Pmp22-F2sN), when compared with data from a cell viability assay (Cell TiterGlo) to identify compounds that decreased the output signals through cellular toxicity to streamline the selection process of actives for subsequent characterization using the HiBiT assay (S16(f8) PMP22-HiBiT).
Cell viability assay in S16 Pmp22-F2sN cells PROTOCOL TABLE (format as described by Inglese J, Shamu CE and Guy RK. 2007) SEQUENCE No. (e.g., 1, 2, 3, etc.); PARAMETER (e.g., Cells, Incubation, Reagent, etc.); VALUE and DESCRIPTION. 1. Cells. Add 500-1,000 cells in 4 uL in growth media (DMEM High Glucose, No Phenol Red media + 10% heat-inactivated FBS + 1% Pen/Strep supplemented media) per well into Greiner 1536-well white/solid bottom high base, TC-treated plates. 2. Compounds. Library compounds and controls added at 23nL per well, transferred by Pin Tool. 3. Incubation. Incubate plates at 37C, 5% CO2, 95% RH for 24 h. 4. Reagent. Add 3uL CellTiter-Glo per well of Greiner 1536-well plates. 5. Incubation. Incubate plates at room temperature for 15 min., protect from light. 6. Detector. FLuc luminescence measured using CCD-based camera (Viewlux). NOTES (numbers refer to Sequence numbers above; values are from representative experiments) 6. Luminescence Read: Clear filter; Exposure = 1 sec, Gain = High, Speed = Slow, Binning = 2X REFERENCES: 1. Inglese J, Shamu CE and Guy RK, Reporting data from high throughput screening of small molecule libraries, Nature Chemical Biology, 2007, 3(8): 438-441. doi.org/10.1038/nchembio0807-438 2. Yasgar A, Shinn P, Jadhav A, Auld DS, Michael S, Zheng W, Austin CP, Inglese J and Simeonov A, Compound Management for Quantitative High-Throughput Screening. J. Assoc. Lab. Auto., 2008, 13: 79-89. doi: 10.1016/j.jala.2007.12.004
% is scaled to controls: 0 for no effect and ±100 for the full control effect; potency is read from the fitted curve at half-maximal effect.

Row | SMILES | activity change, negative = viability loss | Potency
1 | Cc1ccc(OCCSc2nc3ccc(NC(=O)COc4ccc(C)cc4)cc3s2)cc1 | 1.55% | –
2 | CCOC(=O)C1CCN(C(=O)CSc2c3c(nc4ccc(Cl)cc24)CCCC3)CC1 | 2.06% | –
3 | COc1ccc(C2Sc3ccccc3NC3=C2C(=O)c2ccccc23)c(OC)c1OC (stereo not drawn) | -4.14% | –
4 | Cc1sc(C2C(C#N)=C(N)N(c3cccc(Cl)c3)C3=C2C(=O)CCC3)cc1CN1CCOCC1 (stereo not drawn) | -21.2% | –
5 | CCOCCCNC(=O)c1c(NC(=O)c2nc(SC)ncc2Cl)sc2c1CCCC2 | -11.1% | –
6 | O=C(c1ccc2c(c1)N(Cc1ccc(F)cc1)C(=O)c1ccccc1S2(=O)=O)N1CCN(c2ccccn2)CC1 | 8.53% | –
7 | COc1ccc(-c2onc(C)c2C)cc1S(=O)(=O)NCC1CCN(Cc2cccc(F)c2)CC1 | -28.1% | –
8 | COc1cccc(NC(=O)N(Cc2cn(C)c3ccccc23)C2CCCCCC2)c1 | 2.35% | –
9 | CC(=O)N1CCCc2cc(S(=O)(=O)N3CCCC(C(=O)N4CCN(c5cccc(Cl)c5)CC4)C3)ccc21 (stereo not drawn) | – | 27.3 µM (active)
10 | CCC1=Nc2cc(C(=O)NCCCOC(C)C)ccc2Sc2ccc(C)cc21 | 12.9% | –
11 | Cc1ccc(Cn2c(C)c3cnn(CC(=O)NCc4ccccc4)c(=O)c3c2C)cc1 | 5.5% | –
12 | Cc1cccc(Nc2cc(C)nc(-n3nc(C)cc3C)n2)c1 | -29.4% | –
13 | CCC1CCCCN1CCCNC(=O)c1cc2c(Cl)nc3ccccc3c2s1 (stereo not drawn) | -4.86% | –
14 | O=C(c1ccc(C(F)(F)F)cc1)N1CCC(c2nc(-c3ccc(S(=O)(=O)N4CCCC4)cc3)no2)CC1 | -11.1% | –
15 | O=S(=O)(c1ccc(Cl)cc1)c1nnn2c1nc(NC1CCCC1)c1sccc12 | 0.836% | –
16 | CCc1ccc(NC(=O)CN2CCSc3ccc(S(=O)(=O)N4CCCC4)cc32)cc1 | -8.45% | –
17 | Cc1cc(F)ccc1NS(=O)(=O)c1ccc(-n2cccn2)cc1 | -2.74% | –

Row | SMILES | activity change, negative = viability loss | Potency
18 | O=C(NCCCN1CCN(c2cccc(Cl)c2)CC1)c1nnc(Cc2ccc(F)cc2Cl)o1 | -16.8% | –
19 | COc1ccccc1Nc1c2c(nc3ccc(NC(=O)/C=C/c4cc(OC)c(OC)c(OC)c4)cc13)CCCC2 | – | 17.2 µM (active)
20 | CC(C)(C)c1ccc(C(=O)NCC(c2ccco2)S(=O)(=O)c2ccc(F)cc2)cc1 (stereo not drawn) | -5.87% | –
21 | COc1cccc(NC(=O)CSC2=Nc3ccccc3C3=NC(CC(=O)NC4CCCCC4)C(=O)N23)c1 (stereo not drawn) | -8.7% | –
22 | COc1ccc(CCNC(=O)c2cc(=O)c3c(C)cc(C)cc3o2)cc1OC | -7.68% | –
23 | CCCS(=O)(=O)c1ncc(Cl)c(C(=O)Nc2scc(-c3ccccc3)c2C(=O)OCC)n1 | – | 27.3 µM (active)
24 | CCCn1c(=N)c(C(=O)NCc2ccccc2)cc2c(=O)n3cccc(C)c3nc21 | -5.14% | –
25 | Cc1ccc(C)n1-c1nnc(N2CCC(C(=O)NCc3ccccc3Cl)CC2)s1 | -17% | –
26 | Cc1ccc(NC(=O)c2nc(S(=O)(=O)Cc3cccc(C)c3)ncc2Cl)cc1 | – | 30.6 µM (active)
27 | CCOC(=O)c1ccc(N2C(=O)c3n[nH]c(C)c3C2c2ccc(O)c(OC)c2)cc1 (stereo not drawn) | 8.57% | –
28 | Cc1cc(OCC(=O)NCC2(N(C)C)CCCCC2)cc(C)c1Cl | -10.4% | –
29 | CCOc1ccc(NC(=O)c2c(NC(=O)Cc3ccccc3)sc3c2CCC(C)C3)cc1 (stereo not drawn) | -9.38% | –
30 | CCOC(=O)c1c(C)[nH]c(CCC(=O)NCCCN2CCN(c3cc(C)ccc3C)CC2)c1C | – | 30.6 µM (active)
31 | Cc1ccc(CCNC(=O)C2CCN(c3nnc(-n4cccc4CNc4ccc(C)cc4)s3)CC2)cc1 | -3.6% | –
32 | Cc1ccccc1CNC(=O)CSc1nnc(C)c2c(C)n(-c3ccccc3)nc12 | 2.28% | –
33 | Cc1nnc(SCC(=O)NCc2ccccc2Cl)c2nn(-c3ccccc3)c(C)c12 | 9.7% | –
